Active and inactive are the calls of the source.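 The calls were made as follows: active = EC50 at or below 10 µM; inactive = EC50 above 10 µM.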

The assay in a line: fluorescence interference artefacts, compound only, dose response, artefact control for cardiac thin filament activator project, biochemical, no RTF in test wells (AID 504697).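 Also: emission near 535 nm under roughly 485 nm excitation as for IANBD.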 The note with it: compound-only fluorescence in RTF assay buffer with Ca2+ (no RTF in test wells), artifact counterscreen. Background: The purpose of a counterscreen is to sort out artefacts and off-target activity.
Broadly, the EC50 is the midpoint of the concentration-response curve. `COc1cccc(CC(NC(C)=O)C(=O)NC2CCN(c3nc(C)cc(C)c3C#N)CC2)c1OC` (stereo unspecified): the EC50 was > 71.5 µM (inactive).
Under `CNc1ccccc1C(C)(C)c1cc(C)[nH]n1` stands > 71.5 µM (inactive); under `CCN1/C(=C/c2ccc3cc(C)ccc3[n+]2CC)Sc2ccccc21`, > 71.4 µM (inactive); under `Cc1sc(NC(=O)CSc2nnc(C(C)C)n2C)c(C#N)c1C`, > 71.5 µM (inactive).
To `CCn1cc(C(=O)NCCC(=O)NCCO)c(=O)c2cc3c(cc21)OCO3` belongs > 71.4 µM (inactive); to `Cc1ccc(N2C(=O)C3C(C(=O)c4ccccc4)=NN(c4ccccc4)C3C2=O)cc1` (stereo unspecified), 33.8 µM (inactive); to `O=C(COC(=O)c1ccc(O)cc1)Nc1ccc2c(c1)OCCO2`, > 71.5 µM (inactive).
Under `O=C(O)c1ccc(NC(=S)NC(=O)c2ccc(-c3ccccc3)cc2)cc1` stands > 71.5 µM (inactive).
As for `CCSC1=N/C(=C\C=C2/Oc3ccccc3N2CC)C(=O)S1`, the EC50 is 11.9 µM (inactive).
To `CCN1C(=O)/C(=C/C=C2/SCCN2C)SC1=S` belongs 2.63 µM (active); to `CCCN1C=CC(=CC=C(C#N)C#N)C=C1`, 19.9 µM (inactive); to `Cc1ccccc1-n1nnnc1SCC(C)C`, > 71.5 µM (inactive).
On to `C=CCOc1ccc(Br)cc1CNCC`, for which the EC50 was > 71.6 µM (inactive).
To `Fc1ccc(-c2[nH]ncc2CN(CC2CCC2)CC2CCCO2)c(F)c1` (stereo unspecified) belongs > 71.5 µM (inactive); to `CCOC(=O)N1CCN(C(=S)Nc2ccccc2C)CC1`, > 71.4 µM (inactive).
Under `CC(/C=N/Nc1ccc2nncn2n1)=C\c1ccccc1` stands > 71.5 µM (inactive).

These data come from PubChem BioAssay AID504697 (The Scripps Research Institute Molecular Screening Center, 2011).
